Our source for the binding signal values is PMC7862700, “An all-to-all approach to the identification of sequence-specific readers for epigenetic DNA modifications on cytosine”.

Common to all, as to assay: DAPPL (digital affinity profiling via proximity ligation, sequencing); 10 mM Tris-HCl pH 7.5, 50 mM NaCl, 1 mM DTT, 4% glycerol, room temperature, 30 min; GST-TFs on glutathione beads, 16-mer random dsDNA library, 0.1% formaldehyde crosslink after washing; high values mean tight binding
Holding throughout (conditions): protein: recombinant; tags: N-terminal GST; dsDNA, one strand shown

The target of test [1] is T1, FLI1 (Homo sapiens, UniProt Q01543 1-452).
T1 sequence: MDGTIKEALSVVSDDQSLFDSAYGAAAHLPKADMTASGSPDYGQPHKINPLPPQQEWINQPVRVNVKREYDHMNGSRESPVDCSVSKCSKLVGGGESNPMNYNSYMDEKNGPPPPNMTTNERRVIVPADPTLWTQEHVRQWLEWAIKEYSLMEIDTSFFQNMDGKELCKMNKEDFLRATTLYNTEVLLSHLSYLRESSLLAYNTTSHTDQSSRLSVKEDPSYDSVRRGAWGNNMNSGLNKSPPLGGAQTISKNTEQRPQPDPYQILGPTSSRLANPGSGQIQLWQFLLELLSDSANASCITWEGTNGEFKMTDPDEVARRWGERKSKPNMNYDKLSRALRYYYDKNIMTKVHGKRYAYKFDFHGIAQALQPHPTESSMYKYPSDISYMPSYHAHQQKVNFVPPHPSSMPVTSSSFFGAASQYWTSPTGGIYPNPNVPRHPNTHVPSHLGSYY
Put shortly:
(§1)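 Binding signal is defined as a hexamer's read frequency for one factor over its frequency for the tag-only sample. To obtain reads, GST-fused human transcription factors were expressed in yeast, captured on glutathione beads, barcoded with DNA and pooled with that sample. Pools met 200 nmole of a 16-mer random double-stranded DNA library in Tris/NaCl/DTT/glycerol buffer for 30 min at room temperature before washing, 0.1% formaldehyde crosslinking, proximity ligation (BsaI/T4 ligase, 1 h, 37 °C), PCR and Illumina NextSeq500 sequencing.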

In test [2] the target is T2, ELK1 (Homo sapiens, UniProt P19419 1-428).
T2 sequence: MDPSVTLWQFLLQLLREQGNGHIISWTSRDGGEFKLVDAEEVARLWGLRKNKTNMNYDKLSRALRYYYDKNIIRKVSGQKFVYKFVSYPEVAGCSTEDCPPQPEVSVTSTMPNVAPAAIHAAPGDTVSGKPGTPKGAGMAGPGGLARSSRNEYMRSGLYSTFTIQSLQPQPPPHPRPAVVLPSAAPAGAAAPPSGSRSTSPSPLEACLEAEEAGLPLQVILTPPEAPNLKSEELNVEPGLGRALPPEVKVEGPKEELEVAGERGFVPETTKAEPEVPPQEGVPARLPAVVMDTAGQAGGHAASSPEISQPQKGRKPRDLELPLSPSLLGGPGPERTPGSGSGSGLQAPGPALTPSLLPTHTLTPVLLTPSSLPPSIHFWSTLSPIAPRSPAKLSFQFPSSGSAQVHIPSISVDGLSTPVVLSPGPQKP
Put shortly:
as §1

In test [3] the target is T3, GABPA (Homo sapiens, UniProt Q06546 1-454).
T3 sequence: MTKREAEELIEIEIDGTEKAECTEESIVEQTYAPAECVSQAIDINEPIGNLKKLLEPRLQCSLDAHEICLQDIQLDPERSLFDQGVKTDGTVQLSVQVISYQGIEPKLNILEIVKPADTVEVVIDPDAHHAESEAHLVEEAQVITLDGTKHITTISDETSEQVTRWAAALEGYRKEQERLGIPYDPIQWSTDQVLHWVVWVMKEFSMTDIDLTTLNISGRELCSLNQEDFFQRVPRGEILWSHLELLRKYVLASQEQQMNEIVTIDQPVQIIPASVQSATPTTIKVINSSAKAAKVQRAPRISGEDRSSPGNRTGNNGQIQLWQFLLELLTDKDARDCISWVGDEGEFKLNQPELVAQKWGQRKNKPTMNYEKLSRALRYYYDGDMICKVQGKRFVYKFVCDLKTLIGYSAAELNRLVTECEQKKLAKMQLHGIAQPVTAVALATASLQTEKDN
An outline of the steps: as §1

The target in test [4] is T4, ERG (Homo sapiens, UniProt P11308 1-479).
T4 sequence: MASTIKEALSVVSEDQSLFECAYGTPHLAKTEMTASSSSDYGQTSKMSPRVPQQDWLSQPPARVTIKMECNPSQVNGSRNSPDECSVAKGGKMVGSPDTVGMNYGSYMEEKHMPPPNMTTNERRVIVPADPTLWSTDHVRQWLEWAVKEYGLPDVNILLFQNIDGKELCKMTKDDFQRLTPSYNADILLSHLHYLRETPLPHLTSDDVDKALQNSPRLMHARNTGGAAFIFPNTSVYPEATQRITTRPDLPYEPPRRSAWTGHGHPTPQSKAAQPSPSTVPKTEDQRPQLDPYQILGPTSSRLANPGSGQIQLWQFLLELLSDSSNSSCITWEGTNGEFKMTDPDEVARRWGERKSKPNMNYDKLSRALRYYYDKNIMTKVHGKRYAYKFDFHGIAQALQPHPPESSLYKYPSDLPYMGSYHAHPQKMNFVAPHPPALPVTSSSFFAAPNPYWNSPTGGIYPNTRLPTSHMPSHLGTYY
An outline of the steps:
as §1

In test [5] the target is ELF1 (Homo sapiens, UniProt P32519 1-619). Put shortly: as §1
Test [6] addresses T5, EHF (Homo sapiens, UniProt Q9NZC4 1-300).
T5 sequence: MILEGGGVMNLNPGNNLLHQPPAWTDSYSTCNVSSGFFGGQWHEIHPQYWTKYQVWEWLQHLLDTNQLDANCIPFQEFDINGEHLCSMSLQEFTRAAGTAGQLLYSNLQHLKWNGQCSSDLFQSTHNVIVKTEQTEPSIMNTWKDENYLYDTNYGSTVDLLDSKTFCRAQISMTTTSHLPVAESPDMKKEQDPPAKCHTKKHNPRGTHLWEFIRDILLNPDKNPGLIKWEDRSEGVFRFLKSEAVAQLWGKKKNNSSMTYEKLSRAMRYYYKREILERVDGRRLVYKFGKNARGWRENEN
An outline of the steps: as §1

Test [7] concerns the target SPI1 (Homo sapiens, UniProt P17947 1-270). An outline of the steps:
as §1

The target in test [8] is SPIB (Homo sapiens, UniProt Q01892 1-262). Put shortly: as §1
For test [9], the target named is T6, ELK3 (Homo sapiens, UniProt P41970 1-407).
T6 sequence: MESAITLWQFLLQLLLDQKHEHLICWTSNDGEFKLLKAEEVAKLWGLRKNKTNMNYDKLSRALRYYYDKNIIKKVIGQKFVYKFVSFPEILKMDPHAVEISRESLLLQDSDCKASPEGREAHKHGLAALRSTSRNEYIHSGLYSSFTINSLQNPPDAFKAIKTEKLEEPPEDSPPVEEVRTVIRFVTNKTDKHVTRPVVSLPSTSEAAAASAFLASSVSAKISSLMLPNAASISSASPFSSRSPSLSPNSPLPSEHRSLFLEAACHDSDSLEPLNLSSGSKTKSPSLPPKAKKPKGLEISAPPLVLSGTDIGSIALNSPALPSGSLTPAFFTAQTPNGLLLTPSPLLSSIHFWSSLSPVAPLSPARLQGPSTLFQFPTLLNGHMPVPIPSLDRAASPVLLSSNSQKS
Put shortly: as §1

Test [10] concerns the target SPI1 (Homo sapiens, UniProt P17947 1-270). An outline of the steps: as §1
This is another data set of the same source.

SPIB, sequence (Q01892 whole entry): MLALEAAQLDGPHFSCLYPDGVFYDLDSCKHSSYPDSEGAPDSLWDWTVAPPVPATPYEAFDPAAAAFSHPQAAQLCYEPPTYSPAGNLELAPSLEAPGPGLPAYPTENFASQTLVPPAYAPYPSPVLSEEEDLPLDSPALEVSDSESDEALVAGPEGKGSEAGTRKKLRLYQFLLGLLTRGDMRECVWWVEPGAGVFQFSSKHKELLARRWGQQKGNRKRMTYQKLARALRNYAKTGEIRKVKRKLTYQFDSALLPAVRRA
ELF1, sequence (P32519 whole entry): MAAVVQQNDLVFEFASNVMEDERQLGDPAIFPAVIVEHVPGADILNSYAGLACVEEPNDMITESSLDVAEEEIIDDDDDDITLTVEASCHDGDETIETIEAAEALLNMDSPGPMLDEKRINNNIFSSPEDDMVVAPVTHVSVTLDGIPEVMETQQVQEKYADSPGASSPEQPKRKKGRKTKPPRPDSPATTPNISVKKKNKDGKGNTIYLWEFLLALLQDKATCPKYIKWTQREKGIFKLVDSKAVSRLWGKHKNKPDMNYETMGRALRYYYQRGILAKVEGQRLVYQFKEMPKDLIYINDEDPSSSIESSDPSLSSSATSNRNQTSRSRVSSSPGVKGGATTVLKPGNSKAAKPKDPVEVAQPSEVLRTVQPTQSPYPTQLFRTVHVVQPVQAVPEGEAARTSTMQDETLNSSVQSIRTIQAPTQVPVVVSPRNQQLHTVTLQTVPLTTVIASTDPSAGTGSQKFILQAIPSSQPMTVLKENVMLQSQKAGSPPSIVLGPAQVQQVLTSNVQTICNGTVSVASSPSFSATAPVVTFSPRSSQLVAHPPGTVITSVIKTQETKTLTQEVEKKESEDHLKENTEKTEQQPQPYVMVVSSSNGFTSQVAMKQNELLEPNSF

As to CTTCCG, the binding signal was 7.32 fold enrichment (6-mer frequency, TF over GST control) in test [1]; 8.14 fold enrichment (6-mer frequency, TF over GST control) in [2]; 6.76 fold enrichment (6-mer frequency, TF over GST control) in [3]; 8.96 fold enrichment (6-mer frequency, TF over GST control) in [4]; 7.37 fold enrichment (6-mer frequency, TF over GST control) in [5]; 7.93 fold enrichment (6-mer frequency, TF over GST control) in test [6]. The binding signal is 9.8 fold enrichment (6-mer frequency, TF over GST control) in test [7]; 7.71 fold enrichment (6-mer frequency, TF over GST control) in test [8]; 9.13 fold enrichment (6-mer frequency, TF over GST control) in test [9].
In the case of ACTTCC, the binding signal in [1] was 7.89 fold enrichment (6-mer frequency, TF over GST control); in test [2], 8.92 fold enrichment (6-mer frequency, TF over GST control); in test [3] it was 7.33 fold enrichment (6-mer frequency, TF over GST control); in test [4], 10 fold enrichment (6-mer frequency, TF over GST control); in test [5], 7.99 fold enrichment (6-mer frequency, TF over GST control); in [6], 8.81 fold enrichment (6-mer frequency, TF over GST control). The binding signal in test [7] is 12.7 fold enrichment (6-mer frequency, TF over GST control); in [8] it was 8.52 fold enrichment (6-mer frequency, TF over GST control); in test [9] it was 9.72 fold enrichment (6-mer frequency, TF over GST control).
With GCTAAT, the binding signal was 1.14 fold enrichment (6-mer frequency, TF over GST control) in test [1]; 1.18 fold enrichment (6-mer frequency, TF over GST control) in [2]; 1.17 fold enrichment (6-mer frequency, TF over GST control) in test [3]; 1.13 fold enrichment (6-mer frequency, TF over GST control) in [4]; 1.16 fold enrichment (6-mer frequency, TF over GST control) in test [5]; 1.17 fold enrichment (6-mer frequency, TF over GST control) in test [6]. Moreover, the binding signal was 1.13 fold enrichment (6-mer frequency, TF over GST control) in [10]; 1.17 fold enrichment (6-mer frequency, TF over GST control) in test [8]; 1.2 fold enrichment (6-mer frequency, TF over GST control) in test [9].
AAGATT: the binding signal in test [1] is 1.1 fold enrichment (6-mer frequency, TF over GST control); in test [2], 1.17 fold enrichment (6-mer frequency, TF over GST control); in test [3] it was 1.18 fold enrichment (6-mer frequency, TF over GST control); in test [4] it was 1.17 fold enrichment (6-mer frequency, TF over GST control); in test [5] it was 1.19 fold enrichment (6-mer frequency, TF over GST control); in [6], 1.16 fold enrichment (6-mer frequency, TF over GST control). For the same sequence, the binding signal was 1.12 fold enrichment (6-mer frequency, TF over GST control) in test [10]; 1.16 fold enrichment (6-mer frequency, TF over GST control) in test [8]; 1.04 fold enrichment (6-mer frequency, TF over GST control) in test [9].
Consider TCGTCT, for which the binding signal in test [1] is 1.52 fold enrichment (6-mer frequency, TF over GST control); in test [2], 1.34 fold enrichment (6-mer frequency, TF over GST control); in test [3] it was 1.43 fold enrichment (6-mer frequency, TF over GST control); in test [4], 1.34 fold enrichment (6-mer frequency, TF over GST control); in test [5], 1.4 fold enrichment (6-mer frequency, TF over GST control); in test [6], 1.38 fold enrichment (6-mer frequency, TF over GST control). Besides, the binding signal was 1.26 fold enrichment (6-mer frequency, TF over GST control) in test [10]; 1.42 fold enrichment (6-mer frequency, TF over GST control) in [8]; 1.23 fold enrichment (6-mer frequency, TF over GST control) in test [9].
On to ATATCA, for which the binding signal was 1.23 fold enrichment (6-mer frequency, TF over GST control) in test [1]; 1.24 fold enrichment (6-mer frequency, TF over GST control) in test [2]; 1.22 fold enrichment (6-mer frequency, TF over GST control) in test [3]; 1.14 fold enrichment (6-mer frequency, TF over GST control) in test [4]; 1.2 fold enrichment (6-mer frequency, TF over GST control) in test [5]; 1.15 fold enrichment (6-mer frequency, TF over GST control) in test [6]. The binding signal in test [10] was 1.13 fold enrichment (6-mer frequency, TF over GST control); in [8], 1.14 fold enrichment (6-mer frequency, TF over GST control); in [9], 1.11 fold enrichment (6-mer frequency, TF over GST control).
Take ATACAC: the binding signal in test [1] was 1.18 fold enrichment (6-mer frequency, TF over GST control); in test [2] it was 1.19 fold enrichment (6-mer frequency, TF over GST control); in test [3], 1.25 fold enrichment (6-mer frequency, TF over GST control); in test [4], 1.25 fold enrichment (6-mer frequency, TF over GST control); in test [5], 1.19 fold enrichment (6-mer frequency, TF over GST control); in [6], 1.22 fold enrichment (6-mer frequency, TF over GST control). Besides, the binding signal was 1.23 fold enrichment (6-mer frequency, TF over GST control) in test [10]; 1.23 fold enrichment (6-mer frequency, TF over GST control) in [8]; 1.21 fold enrichment (6-mer frequency, TF over GST control) in test [9].
TTGGCA: the binding signal in [1] was 1.15 fold enrichment (6-mer frequency, TF over GST control); in test [2], 1.23 fold enrichment (6-mer frequency, TF over GST control); in [3], 1.08 fold enrichment (6-mer frequency, TF over GST control); in [4], 1.15 fold enrichment (6-mer frequency, TF over GST control); in test [5], 1.13 fold enrichment (6-mer frequency, TF over GST control); in [6], 1.08 fold enrichment (6-mer frequency, TF over GST control). Further, the binding signal is 1.16 fold enrichment (6-mer frequency, TF over GST control) in test [10]; 1.15 fold enrichment (6-mer frequency, TF over GST control) in test [8]; 1.17 fold enrichment (6-mer frequency, TF over GST control) in test [9].
